Screening results as filed in PubChem BioAssay.
In the library only some 3% were active in any assay of this set; here they are far more common.
Peg3 prom inh – Peg3 promoter activity inhibition | HeLa PEG-Prom luciferase reporter, luminescence, overnight | inhibition, % at 20 µM | 360,000 tested, 1.7% active;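 active means inhibition of at least 50% at 20 µM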
Shn3 3UTR inh – inhibitors of Schnurri-3 3'UTR reporter in osteoblasts. Clone20 osteoblast Shn3 3'UTR firefly luciferase, 24 h. inhibition, % at 12.5 µM. 360,000 tested, 0.52% active;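 active means mean inhibition of at least 75% with every replicate also reaching 75%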;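 further: 0% = median of neutral control wells and 100% = pilot-screen positive control compound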
TRPM1 prom inh – reduces MITF-dependent TRPM1 promoter luciferase signal; SK-MEL-5 TRPM1 promoter luciferase, 24 h; inhibition, % at 12.5 µM; 330,000 tested, 0.83% active;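 active means mean inhibition across replicates of 60% or more, whatever share of single replicates reaches that level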
EWS-Fli block – blocks EWS/Fli oncoprotein-driven transcription; A673 NR0B1-luciferase reporter, viability-normalised; inhibition, % at 12.6 µM; 350,000 tested, 0.67% active;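 active means mean inhibition of at least 50% after viability correction, with every replicate also passing that limit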;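 further: firefly luciferase signal divided by Alamar Blue viability fluorescence both relative to DMSO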
ABHD5 PLIN5 PPI – ABHD5-PLIN5 protein interaction inhibition; Split G. princeps luciferase complementation, luminescence, 4 h; inhibition, % at 4 µM; 360,000 tested, 0.78% active;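 active means inhibition above the mean inhibition across every tested compound plus 3 SD, cut at about 22% in these data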;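 further: 0% = DMSO only wells and the 100% control is not disclosed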
Target sequence (Q00G26 whole entry, looked up): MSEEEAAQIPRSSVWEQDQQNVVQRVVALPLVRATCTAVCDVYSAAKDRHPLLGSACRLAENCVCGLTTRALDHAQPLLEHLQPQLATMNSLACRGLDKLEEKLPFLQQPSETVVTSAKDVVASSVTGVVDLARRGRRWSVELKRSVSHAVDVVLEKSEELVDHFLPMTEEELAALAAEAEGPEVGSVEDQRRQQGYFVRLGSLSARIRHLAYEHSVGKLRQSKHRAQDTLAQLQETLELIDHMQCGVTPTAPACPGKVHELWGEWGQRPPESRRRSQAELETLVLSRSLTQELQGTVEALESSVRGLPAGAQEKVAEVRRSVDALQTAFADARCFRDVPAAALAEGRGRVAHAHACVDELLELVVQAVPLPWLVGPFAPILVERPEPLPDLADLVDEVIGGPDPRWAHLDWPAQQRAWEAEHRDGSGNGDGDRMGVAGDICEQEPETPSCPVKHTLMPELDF
Target sequence (Q8WTS1 whole entry, looked up): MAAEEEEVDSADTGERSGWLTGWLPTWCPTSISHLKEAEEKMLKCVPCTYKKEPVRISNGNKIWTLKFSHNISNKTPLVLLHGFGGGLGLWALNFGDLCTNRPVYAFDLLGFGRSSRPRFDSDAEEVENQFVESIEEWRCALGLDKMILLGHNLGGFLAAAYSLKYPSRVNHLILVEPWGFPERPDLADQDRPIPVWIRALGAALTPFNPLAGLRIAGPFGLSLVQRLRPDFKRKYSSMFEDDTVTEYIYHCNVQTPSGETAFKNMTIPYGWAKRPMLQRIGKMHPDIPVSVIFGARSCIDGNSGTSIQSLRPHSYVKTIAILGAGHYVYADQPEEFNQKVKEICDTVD
PAX8 inh HTS – PAX8 transcriptional activity inhibition | inhibition, % at 12.6 µM | RMG-I TPO-luciferase reporter, SteadyGlo, 24 h | 360,000 tested, 1.2% active | AID 652154;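 active means mean replicate inhibition at least 60% with every replicate also reaching 60%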;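 further: luciferase light reporting Pax8 driven TPO promoter activity; plate controls were median of neutral control wells for no effect and mitoxantrone controls for full effect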
* = called active by the depositor; ? = inconclusive; nt = no result given; ! = a repeat was not active.

SMILES | Peg3 prom inh | Shn3 3UTR inh | TRPM1 prom inh | EWS-Fli block | ABHD5 PLIN5 PPI | PAX8 inh HTS
O=S(=O)(NCC[C@H]1CC[C@H](NS(=O)(=O)c2ccccc2Cl)[C@H](CO)O1)c1ccc(Cl)cc1 | nt | nt | nt | -3 | nt | 9
COc1ccc(S(=O)(=O)N2C[C@@H](O)COC[C@@H]3O[C@H](CC(=O)N(C)C)CC[C@H]32)cc1 | nt | nt | nt | -12 | nt | 4
Cc1ccccc1-c1nc(-c2cccnc2)no1 | -206 | -48 | -38 | nt | 2 | -93
CN(C)C(=O)c1ccc(-c2ccc([C@H]3[C@H](CO)N4CCCCN(C(=O)C5CC5)C[C@@H]34)cc2)cc1 | nt | nt | nt | -6 | nt | -13
CCCCN(CCCC)C(=S)N/N=C/c1c(C)[nH]n(-c2ccccc2)c1=O | 72* | 55 | 43 | nt | -2 | nt
O=C(O)CC(C(=O)O)N1C(=O)/C(=C/C=C/c2ccco2)SC1=S (stereo not drawn) | -3 | -8 | 6 | -83 | 3 | 11
Cc1sc2nc(CN3CCOCC3)nc(Cl)c2c1C | -2 | -1 | -4 | -7 | 1 | -6
C[C@@H]1CN([C@@H](C)CO)S(=O)(=O)c2ccc(C#Cc3ccccc3F)cc2O[C@H]1CN(C)CC1CCOCC1 | nt | nt | nt | 23 | nt | 94*
CCCCCOc1ccc(Br)cc1CSC(=N)N | 104* | 89* | 39 | 48 | 4 | 55
CC(C)NC(=O)N(C)C[C@@H]1OCCCC[C@@H](C)Oc2ccc(NS(=O)(=O)c3cccs3)cc2C(=O)N([C@H](C)CO)C[C@@H]1C | nt | nt | nt | -2 | nt | -13
CCOC(=O)C1CCCN(c2cc(NCCCO)c([N+](=O)[O-])c3nonc23)C1 (stereo not drawn) | nt | nt | nt | -7 | nt | 12
COc1ccc(C(C(=O)NC(C)(C)C)n2c(=O)c(-c3ccccc3)nc3ccccc32)cc1 (stereo not drawn) | nt | nt | nt | -15 | -1 | 12
Cc1cc(O)c(C(=O)/C=C/c2ccc(Cl)cc2)c(=O)o1 | -119 | -9 | -10 | -29 | 2 | -74
N/C(Cc1ccc(Cl)cc1)=N\OC(=O)CCc1ccccc1 | -22 | -6 | nt | 2 | 0 | -16
COc1ccc(S(=O)(=O)Nc2ccc3c(c2)C(=O)N([C@@H](C)CO)C[C@@H](C)[C@H](CN(C)Cc2ccc(C(F)(F)F)cc2)OCCCC[C@H](C)O3)cc1 | nt | nt | nt | 19 | nt | 96*
C[C@@H]1CCCCO[C@@H](CN(C)Cc2ccc(Cl)c(Cl)c2)[C@@H](C)CN([C@H](C)CO)C(=O)c2cc(NC(=O)CCC(F)(F)F)ccc2O1 | 50 | 43 | nt | 4 | 0 | 67*!
O=C(C1CCC1)N1CC(=O)N2[C@H](C1)[C@H](c1ccc(C#Cc3cccc(F)c3)cc1)[C@@H]2CO | nt | nt | nt | -2 | nt | 81*
c1ccc(CNc2nc(NCC3CC3)nc3cc(-c4ccccc4)sc23)cc1 | 83* | 44 | nt | -13 | 13 | -36
CCOC(=O)c1c(NC(=O)C2c3ccccc3Oc3ccccc32)sc(C(C)=O)c1C | 19 | 89* | 8 | 27 | 3 | nt
COC(=O)/C(C#N)=C/c1ccc(OC(=O)c2ccccn2)cc1 | -20 | -20 | -9 | 52* | 0 | 1
Cc1cc(C)n(-c2ccc([N+](=O)[O-])cc2)n1 | 107* | -1 | 1 | 3 | 11 | 2
Cc1ccc(-n2nc3c(N4CCC(C(=O)NCCc5ccccc5C)CC4)nnc(C)c3c2C)cc1 | 58* | 18 | 94* | nt | 3 | nt
COC(=O)c1sc(N2C(=O)c3oc4ccccc4c(=O)c3C2c2cccc(O)c2)nc1C (stereo not drawn) | 52* | 26 | -23 | -9 | 2 | 7
Cc1ccc(S(=O)(=O)/N=C/N(C)C)cc1 | -2 | 8 | -12 | nt | -7 | nt
Cc1ccc(S(=O)(=O)/N=C(\Sc2ccccc2)c2ccccc2)cc1 | 56* | -3 | 45 | nt | 2 | nt
SMILES | Peg3 prom inh | Shn3 3UTR inh | TRPM1 prom inh | EWS-Fli block | ABHD5 PLIN5 PPI | PAX8 inh HTS
CCCC(=O)NC(c1ccccc1OC)c1ccc2cccnc2c1O (stereo not drawn) | 58* | 88* | 81* | nt | -2 | nt
COc1ccc(N(C(=O)Cn2nnc(-c3ccc(F)cc3)n2)C(C)C(=O)NC2CCCC2)cc1 (stereo not drawn) | 21 | -10 | 10 | -6 | -1 | 11
C[C@H](CO)N1C[C@H](C)[C@@H](CN(C)S(=O)(=O)c2ccc(F)cc2)Oc2ccc(NC(=O)Nc3ccc(C(F)(F)F)cc3)cc2C1=O | 30 | 5 | 1 | 6 | -12 | 75*!
O=C(CN1CCN(Cc2ccccc2)CC1)N=Nc1c(O)[nH]c2ccccc12 | 52* | -19 | -5 | nt | 4 | 34
COc1ccc(S(=O)(=O)Nc2ccc3c(c2)C(=O)N([C@H](C)CO)C[C@@H](C)[C@@H](CN(C)Cc2ccc(C(F)(F)F)cc2)OCCCC[C@H](C)O3)cc1 | nt | nt | nt | 11 | nt | 105*
O=C(C[C@H]1C[C@@H]2c3cc(NC(=O)Nc4ccc(C(F)(F)F)cc4)ccc3O[C@@H]2[C@@H](CO)O1)NCc1ccc2c(c1)OCO2 | nt | nt | nt | 29 | nt | 65*
COc1ccc(C(=O)/C=C/c2ccc(N3CCCCC3)c([N+](=O)[O-])c2)cc1 | 6 | 14 | 16 | 6 | 17 | -31
CCOC(=O)c1ccc(NC(=O)c2nc[nH]c2C(=O)NCCCCNC(=O)c2[nH]cnc2C(=O)Nc2ccc(C(=O)OCC)cc2)cc1 | 97* | 45 | 27 | 8 | -10 | 7
CO[C@@H]1CN(C)C(=O)c2ccc(NC(=O)c3ccc(-c4ccccc4)cc3)cc2OC[C@H](C)NC[C@H]1C | nt | nt | nt | nt | nt | 21
CCN(CC(=O)Nc1c(F)cccc1F)C(=O)c1ccc(N2CCCCC2)c([N+](=O)[O-])c1 | 11 | 71 | 0 | 4 | 2 | 14
C[C@@H]1CCCCO[C@H](CN(C)CC2CCCCC2)[C@H](C)CN([C@H](C)CO)C(=O)c2cc(NS(=O)(=O)c3ccccc3)ccc2O1 | nt | nt | nt | -9 | nt | 92*
Cc1c(CN(C)C)c2c(n1Cc1ccccc1)C(=O)c1ccc(Br)cc1-2 | 67* | 10 | 9 | nt | 19 | nt
COc1ccc(C(CCNC(C)c2ccccc2)C(C)C)cc1 (stereo not drawn) | -8 | -10 | nt | 39 | 11 | 23
Nc1ccc2cc3[nH]c4cc(N)ccc4c3nc2c1 | 28 | 90* | 83* | 42 | -8 | 90*
CN1/C(=C\C(=O)C[n+]2ccc3ccccc3c2)C(C)(C)c2ccccc21 | 33 | 0 | ? | 42 | 6 | 78*
NC(=O)c1ccsc1NC(=O)c1ccc([N+](=O)[O-])o1 | 47 | 29 | 67* | 58* | -5 | 89*
CCNC(=O)C[C@H]1CC[C@@H]2[C@H](COc3ccc(NC(=O)Nc4cccc(F)c4)cc3C(=O)N2C)O1 | nt | nt | nt | -2 | nt | 4
CC(C)NC(=O)N(C)C[C@H]1Oc2ccc(NC(=O)Nc3ccc(C(F)(F)F)cc3)cc2CC(=O)N([C@@H](C)CO)C[C@H]1C | nt | nt | nt | 63* | nt | 52
CCCNC(=O)Nc1ccc2c(c1)OC[C@H](C)N(C(=O)c1ccccc1F)C[C@H](C)[C@@H](OC)CN(C)C2=O | nt | nt | nt | 6 | nt | nt
O=C(C[C@@H]1C[C@@H]2c3cc(NC(=O)C4CCOCC4)ccc3O[C@@H]2[C@@H](CO)O1)NCCc1ccccc1 | nt | nt | nt | -2 | nt | 2
CCN1CCN(c2ccc(S(=O)(=O)N3CCCCC3)cc2NC(=O)/C=C/c2ccc([N+](=O)[O-])cc2)CC1 | 76* | -36 | 47 | 57* | 7 | 41
COc1ccc(S(=O)(=O)N(C)C[C@H]2OCCCC[C@H](C)Oc3ccc(NS(C)(=O)=O)cc3C(=O)N([C@@H](C)CO)C[C@@H]2C)cc1 | nt | nt | nt | 6 | nt | -8
O=C(C[C@@H]1C[C@H]2c3cc(NS(=O)(=O)c4ccccc4)ccc3O[C@H]2[C@H](CO)O1)NC1CCCC1 | nt | nt | nt | 2 | nt | nt
C[C@H]1CN([C@@H](C)CO)C(=O)c2cccc(NC(=O)NC3CCCCC3)c2O[C@H]1CN(C)Cc1ccncc1 | nt | nt | nt | 0 | nt | -15
COc1ccc(C=C2C(=O)c3ccccc3C2=O)cc1O | -4 | 8 | 11 | 4 | 5 | 5
